D1 ag – human D1 receptor agonism; P21728; AID 504660; activation, % at 2 µM; HEK293 T-REx D1 cells, calcium flux, agonist mode; 360,000 compounds, 1% hits; further: 0% is about no effect
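Inducible HEK293 T-REx D1 cells, force-coupled to calcium signalling, were plated at 4000 cells/well with tetracycline and held overnight at 30 C. After no-wash calcium dye loading, compound-evoked calcium rise over 180 s flagged agonists.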
D1 antagonist – blocks dopamine activation of the human D1 receptor; activity change, negative = inhibition, % at 10 µM; P21728; 360,000 compounds, 3.2% hits; HEK293 TREx D1 cells, calcium flux, dopamine EC80; hits give low values; in the data active means activity change below about -30%; further: on the % scale 0 is the no-effect control and ±100 the full control effect
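Using tetracycline-induced force-coupled D1 Hek293 cells and a calcium dye, signals were followed for 180 s after compound, then for 180 s after EC80 dopamine, to detect inhibitors.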
TRHR agonist – agonists of human TRH receptor | P34981 | TRHR cells, calcium flux fluo-8, FDSS agonist mode | activation, % at 2 µM | 360,000 compounds, 0.18% hits | AID 493084; further: 0% is about no effect
Target sequence (P34981 whole entry, looked up): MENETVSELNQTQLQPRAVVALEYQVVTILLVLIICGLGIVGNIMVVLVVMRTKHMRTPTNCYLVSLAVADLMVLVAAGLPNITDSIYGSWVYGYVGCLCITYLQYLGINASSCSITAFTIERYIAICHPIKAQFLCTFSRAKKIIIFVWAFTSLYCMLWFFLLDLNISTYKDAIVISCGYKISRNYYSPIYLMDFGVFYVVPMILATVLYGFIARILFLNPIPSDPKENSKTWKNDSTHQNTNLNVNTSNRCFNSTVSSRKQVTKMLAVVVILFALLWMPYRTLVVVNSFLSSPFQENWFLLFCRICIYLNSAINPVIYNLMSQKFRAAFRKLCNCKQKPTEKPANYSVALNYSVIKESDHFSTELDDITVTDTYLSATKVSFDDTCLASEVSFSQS
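TRHR-expressing cells, plated overnight in medium with 10% serum, were loaded with fluo-8 calcium dye at room temperature. After a 10 s baseline, library compound was pin-added and calcium release was recorded kinetically (ex 480/em 530) as agonist response.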
TRHR PAM – TRH receptor (human) allosteric enhancement | P34981 | TRHR cells, fluo-8 calcium fluorescence, EC20 TRH enhancement | enhancement, % at 2 µM | 360,000 compounds, 0.66% hits | AID 493056; in the data active means enhancement above about 30%; further: 0% is about no effect
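TRHR-expressing cells loaded with fluo-8 calcium dye were read kinetically (ex 480/em 530) during compound addition, then stimulated with an EC20 of TRH (10 nM final). Enhancement of the Gq-mediated intracellular calcium response was scored.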
D1 potentiator – human D1 dopamine receptor positive modulation | potentiation, % at 10 µM | AID 504651 | P21728 | HEK293 TREx D1 cells, calcium flux, dopamine EC20 potentiation | 360,000 compounds, 0.036% hits; in the data active means potentiation above about 30%; further: 0% is about no effect
The depositor's hits bear a star; . = no result given. Compounds with a hit are over-represented: about 4.6% of the library has one in this group of screens. Unless noted, no stated cut-off is given here; in the data, active means activation above about 30%; inactive means the rest.

SMILES	D1 ag	D1 antagonist	TRHR agonist	TRHR PAM	D1 potentiator
Cc1cc(C(=O)NN)c2cc(Br)ccc2n1	1.4	-34.7*	0.1	-11.1	-7.5
CCN(CC1CCCN(CCc2cccc(OC)c2)C1)C(=O)C=C(C)C (configuration not stated)	1.8	-8.1	0.2	-2.4	-7.7
Cc1ccc(O)c(C(=O)c2cnc3c(c2)COc2ccccc2-3)c1	1.6	13.5	-1.1	-1.5	-1.6
Cc1cccc(C)c1NC(=O)CN(C)C(=O)[C@H](C)NC(=O)c1ccco1	3.9	-80.4*	-0.3	-3.1	6.9
Cc1cc(C)cc(OCC(=O)N(Cc2cccs2)c2ccc(Cl)cc2)c1	33.1*	9.6	1.3	0.2	1.1
COc1ccc(-c2nc3nc(C)cc(Nc4ccc(C(C)=O)cc4)n3n2)cc1	3.5	-1.1	-0.9	-4.7	1.4
COc1ccc(CN2C3CCC2CC(NC(=O)c2cccc(F)c2)C3)cc1 (configuration not stated)	8.1	-25.5	0.4	-10.4	-10.7
O=C(Nc1ccc(Oc2ccc(C(F)(F)F)cn2)c(Cl)c1)C1CC1	8.4	-32.1*	0.7	-3.6	-3.8
C/C(=N\NC(=S)NCc1ccccc1)c1ccc2c(c1)OCCO2	8.5	-31.4*	-0.9	-1.0	-5.5
O=C(c1ccccc1)N1N=C(C(F)(F)F)CC1(O)c1ccccc1 (configuration not stated)	3.0	-14.2	-1.7	38.1*	1.0
O=C(CSC1=Nc2ccccc2N=C(c2ccc(F)cc2)C1)Nc1cc(F)ccc1F	7.3	-18.3	1.5	6.0	-3.8
CCOc1ccc(NC(=O)CN(C)C(=O)c2ccccc2Cc2ccccc2)cc1OCC	6.5	-45.4*	-0.3	9.1	.
Cc1ccc(S(=O)(=O)CC(=O)c2ccccc2)cc1	3.0	-2.1	0.6	-0.1	-2.4
CCn1c(SCC(=O)Nc2ccc(F)cc2)nnc1C1CC1	1.0	-6.1	-1.0	40.7*	-4.7
CCc1cccc(C)c1NC(=O)Cn1c(=O)cc(C(F)(F)F)c2c(C)nn(C)c21	-0.1	20.9	-0.4	-1.1	-1.1
O=C(O)c1cc([N+](=O)[O-])c(NCCC2=CCCCC2)c([N+](=O)[O-])c1	2.9	1.1	-2.2	1.8	0.8
CN(C)CCNC(=O)C(=O)NCC(c1cccnc1)N1CCN(c2ccc(F)cc2)CC1 (configuration not stated)	-1.2	-2.3	-0.2	-6.2	2.6
CC(C)COc1ccc(C(=O)N2CCCCC2CCN2CCOCC2)cc1 (configuration not stated)	3.5	-18.2	-0.4	-0.9	2.1
O=C(c1cccc(N2CCCC2=O)c1)N1CCN(c2cccc(Cl)c2)CC1	17.1	-57.4*	-0.2	-3.2	-6.8
CCCCN1CC(O)=C(c2nc(-c3ccc(Cl)cc3)cs2)C1=N	3.5	21.3	0.4	2.0	-1.9
Cc1ccc(NC(=O)NCCc2c(C)nn(C)c2C)c(Cl)c1	4.4	1.5	-1.0	-0.8	-0.3
Cc1cc(NC(=O)CCN2CCC(C(N)=O)CC2)ccc1Br	3.6	-4.3	-0.9	6.5	-2.4
Cc1nnc(SCC(=O)N2CCN(S(=O)(=O)c3ccccc3)CC2)s1	1.1	-39.3*	-0.1	-0.8	-3.8
Cc1cc(C(F)(F)F)c2c(N)c(C(=O)Nc3c(Cl)cccc3Cl)sc2n1	2.2	-8.9	0.0	-0.7	-5.0
O=C(CCSc1ccc(Cl)c(Cl)c1)NC12CC3CC(CC(C3)C1)C2	40.5*	-4.5	-2.9	11.5	-5.2
SMILES	D1 ag	D1 antagonist	TRHR agonist	TRHR PAM	D1 potentiator
O=C(NC(=O)N1CCN(c2cccc(Cl)c2)CC1)c1ccc(Cl)cc1	10.4	-37.1*	3.2	-2.4	-19.3
COc1ccccc1-c1noc(-c2ccc(NC3CCCC3)c([N+](=O)[O-])c2)n1	1.1	-40.5*	-0.2	11.2	-2.4
c1ccc(Cc2ccc(OCCCNC3CCCC3)cc2)cc1	55.6*	-23.5	3.4	4.2	1.5
CCOc1ccc(CCNc2ncnc3onc(-c4ccc(Cl)cc4)c23)cc1	24.2	-48.2*	0.6	9.2	-0.1
CCCCn1c(/C=C/c2ccco2)nc2ccccc21	30.4*	-4.9	1.1	-8.7	-5.5
COc1ccc(OCC(=O)Nc2ccc(-c3nc4cc(C)c(C)cc4o3)cc2)cc1	-0.3	-30.5*	1.9	1.0	0.7
CCCCCCCCCCC[N+](C)(C)CC/C=C1/c2ccccc2Sc2ccc(Cl)cc21	48.0*	-8.2	2.5	0.7	-8.8
COc1cccc(-c2nc(CS(=O)(=O)CC(=O)NCC(C)c3ccccc3)c(C)o2)c1 (configuration not stated)	69.6*	5.9	-0.5	11.4	-2.8
CCn1cc(CNC(=O)c2ccc(OC3CCN(Cc4ccccn4)CC3)cc2)cn1	1.7	0.5	-0.1	-1.0	-5.1
Cc1ccc(OCC(=O)Nc2nnc(SCc3cc(=O)n4cccc(C)c4n3)s2)cc1	-0.5	-5.2	1.7	-4.3	-0.1
COc1ccc(CCn2c3c(c(=O)[nH]c2=O)C(NC(=O)c2ccc(C(C)(C)C)cc2)(C(F)(F)F)C(=O)N3)cc1OC (configuration not stated)	-1.0	-3.1	0.5	-0.5	-1.5
COc1ccc(-c2noc(CSc3nnc(-c4ccncc4)n3-c3ccc(C)c(C)c3)n2)cc1	9.1	-13.2	0.9	6.1	0.2
Cc1ccsc1C1C(C#N)=C(N)N(N(C)C)C2=C1C(=O)CCC2 (configuration not stated)	7.4	-35.4*	0.1	5.4	-2.3
Cc1ccc(-n2ncc(C(=O)Nc3ccc4c(c3)OCCO4)c2C2CCN(C(=O)OC(C)(C)C)CC2)cc1	1.4	-12.0	1.6	31.3*	-4.5
CC(O)CNCCNCc1c(OCc2ccccc2)ccc2ccccc12 (configuration not stated)	121.6*	3.2	-1.2	13.1	-4.1
O=Cc1ccc(N2CCCC2)o1	1.3	1.0	0.0	-0.9	0.2
CCN(CC)c1ccc(NC(=O)c2cnn(-c3ccccc3)c2-n2cccc2)c(C)c1	4.1	0.6	-1.9	8.1	-3.6
CC1=C(C(=O)Nc2ccccc2)C(c2ccc(C(=O)O)cc2)n2nc(SCC(=O)c3ccc(C)cc3)nc2N1 (configuration not stated)	1.8	4.4	0.2	0.9	-3.0
COc1ccc(Cc2nc(-c3ccc(-n4cccc4)cc3)no2)cc1	14.2	1.8	1.9	-1.4	-1.1
COc1ccc2[nH]c(=O)c(CN(C(=O)c3cccc(Cl)c3)c3ccccc3OC)cc2c1	2.1	-10.7	-0.2	-8.1	1.9
Cc1ccc(-n2c3nc(=O)n(C)c(=O)c-3cc3c(Cl)cccc32)c(C)c1	-1.8	3.9	2.8	5.6	-1.2

From PubChem BioAssay
